The campaign covered roughly 330,000 compounds. About 1,900 (0.58%) were called active. Not shown: some 4% with an inconclusive outcome. These entries were drawn from the full list. Measured potencies and affinities stand elsewhere. A number with no mark means an inactive call. No stated cut-off is given here; in the data, inconclusive means inhibition above about 70% without an active follow-up result; inactive means below that.
Experiment: M. tuberculosis growth inhibition, HTS (AID 449762);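 further: bacterial growth assessed after seven days of incubation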
Conditions: M. tuberculosis H37Rv growth inhibition, 7H9 media; at 25 µM; stronger effect = higher value

Row | SMILES | inhibition [%]
1 | COc1cc(-c2noc(C)c2C(=O)NCc2ccc(C)o2)cc(OC)c1OC | 3.84
2 | CC(=O)c1c(C)[nH]c(C(=O)OCC(=O)NCc2cccs2)c1C | 7.06
3 | CC(C)Nc1nc(NC(C)C)nc(N(C)C#N)n1 | 0.57
4 | CC(C)Nc1nc(NC(C)C)nc(N(C)C(N)=O)n1 | 1.68
5 | C=CC[C@H](CC(=O)OC(C)(C)C)C(=O)OC[C@H]1CCCN1C(=O)[C@@H](CC=C)CC(=O)N(CCO)Cc1ccccc1 | -3.24
6 | C[C@@H](NC(=O)c1[nH]cnc1C(=O)Nc1cccc(Cl)c1)c1ccccc1 | 56.8
7 | C[C@H](NC(=O)c1[nH]cnc1C(=O)Nc1cccc(Cl)c1)c1ccccc1 | 48.7
8 | O=C(CN(Cc1ccccc1)C(=O)CNS(=O)(=O)c1ccc(F)cc1)NCC1CCCO1 (stereo unspecified) | -5.05
9 | Cc1nn(-c2ccccc2)c(Cl)c1/C=N/NC(N)=O | -5.57
10 | Cc1nn(C)c(C)c1/C=C/C(=O)c1ccccc1 | 7.75
11 | O=C(c1cccc(C(F)(F)F)c1)c1c[nH]c(C(=O)NCCCN2CCOCC2)c1 | 2.14
12 | O=C(Nc1ccc2[nH]ncc2c1)c1ccccc1Cl | -3.21
13 | Cc1cc(S(=O)(=O)Nc2ccc3cn[nH]c3c2)c(C)cc1Cl | -3.66
14 | O=Cc1cc(Br)c(OC(=O)N2CCOCC2)c(Br)c1 | 5.26
15 | Cc1ccc(-c2nn(-c3ccccc3)cc2CO)cc1 | 4.76
16 | OCc1cn(-c2ccccc2)nc1-c1ccc(-c2nn(-c3ccccc3)cc2CO)cc1 | 0.63
17 | CC(C)[C@]1(c2ccc(Cl)cc2)ON(c2ccccc2C(F)(F)F)C1=O | 1.98
18 | O=C(CCc1nc2ccccc2c(=O)[nH]1)Nc1nnc(SCc2ccc(Cl)cc2)s1 | -0.53
19 | Cn1ccnc1SCC(=O)NCC(=O)Nc1ccc(F)c(F)c1F | 1.26
20 | c1ccc(CN2CCC(Nc3nc(-c4cccnc4)nc4ccccc34)CC2)cc1 | 10.5
21 | c1ccc(-c2nc(NC3CCCC3)c3ccccc3n2)cc1 | 11.8
22 | O=C(Nc1ccc(Cl)c(Cl)c1)c1ccc(Cl)c(Cl)c1 | 1.7
23 | O=C(Nc1ccncc1)c1ccc(Cl)c(Cl)c1 | 4.84

Row | SMILES | inhibition [%]
24 | CC(=O)Nc1ccc2nc3ccccc3nc2c1 | -9.66
25 | O=C(Nc1ccc2nc3ccccc3nc2c1)c1ccccc1 | -0.69
26 | COc1ccc(C)cc1NC(=O)CN1CCCC1c1ccc2c(c1)OCCCO2 (stereo unspecified) | 5.61
27 | COc1ccc(NC(=O)CCCCCN2C(=O)c3ccccc3C2=O)c(OC)c1 | -6.73
28 | C/C(=N\Nc1cccc(Cl)c1)c1ccc(-n2ccnc2)cc1 | 0.99
29 | C/C(=N\Nc1ccccc1Cl)c1ccc(-n2ccnc2)cc1 | 58.6
30 | COc1cccc(-c2cc(C(F)(F)F)c(C#N)c(=O)[nH]2)c1 | -9.57
31 | Cc1csc(=Nc2ccccc2)n1Cc1ccco1 | 11.3
32 | N#Cc1c(NC(=O)CSc2nnnn2C2CCCCC2)sc2c1CCCC2 | -13.1
33 | Cn1nnnc1SCC(=O)Nc1nc2c(s1)CCCC2 | 2.88
34 | Cc1ccc(N(CC(=O)NCc2ccco2)C(=O)CCC(=O)Nc2nccs2)c(C)c1 | 1.4
35 | Cc1cc(N2CCC(C(=O)N3CCN(c4cccc(C)c4C)CC3)CC2)n2ncnc2n1 | -0.67
36 | COc1ccc2cc(C(=O)/C=C/c3cc(OC)c(O)c(OC)c3)ccc2c1 | 36.1
37 | COc1ccc(/C=C/C(=O)c2ccc(OC)cc2OC)cc1 | 58.4
38 | CC(=O)c1cccc(N2C(=NC(=O)CCc3ccccc3)SC3CS(=O)(=O)CC32)c1 (stereo unspecified) | 1.65
39 | Cc1ccc(S(=O)(=O)NNC(=O)CCC(=O)Nc2ccc(C)cc2C)cc1 | 5.58
40 | COc1cc(SC)ccc1C(=O)OCC(=O)NC1CCCCC1 | -4.21
41 | CCCCCC1CC(CC(=O)Nc2ccc([N+](=O)[O-])cc2)C(=O)O1 (stereo unspecified) | 68.8
42 | CCCCCCC1CC(CC(=O)Nc2ccc([N+](=O)[O-])cc2)C(=O)O1 (stereo unspecified) | 5.26
43 | O=C(CCNS(=O)(=O)c1ccc(F)c(Cl)c1)NCc1ccccc1F | -9.24
44 | O=C(COC(=O)Cc1ccsc1)NCc1ccc(Cl)cc1 | 8.12
45 | Cc1cc(C)c(C(=O)CC(=O)c2ccccc2Cl)c(O)c1 | 6.33
46 | Cc1cccc(C(=O)CC(=O)c2cc(Cl)ccc2O)c1 | 0.28

Row | SMILES | inhibition [%]
47 | Cc1ccc(-c2nnc(SCC(=O)N/N=C/c3c(C)nn(-c4ccccc4)c3C)n2-c2ccc(C)cc2)cc1 | 5.96
48 | COc1ccc(CCN(C)CC(O)COC(c2ccc(F)cc2)c2ccc(F)cc2)cc1OC (stereo unspecified) | 6.55
49 | CCCN1CCN(CC(O)COC(c2ccc(OC)cc2)c2ccc(OC)cc2)CC1 (stereo unspecified) | 6.36
50 | O=C(NN1CC(C(=O)OCc2ccc(Cl)cc2Cl)CC1=O)c1ccccc1 (stereo unspecified) | -12
51 | O=C(c1ccc(C(=O)N2CCN(c3ccccc3F)CC2)nc1)N1CCN(c2ccccc2F)CC1 | -7.27
52 | CC1(OC(=O)c2cccs2)C(=O)C=C2C=C(c3ccsc3)OC=C2C1=O (stereo unspecified) | -0.64
53 | O=C(Nc1ccc(Cn2ccnc2)cc1)c1cccc(C(F)(F)F)c1 | 7.08
54 | O=C(CSC1CCCCC1)Nc1nccs1 | -8.08
55 | CC(C)C(=O)Nc1ncc(Cc2ccccc2Cl)s1 | -0.61
56 | O=C(Nc1ncc(Cc2ccccc2Cl)s1)c1ccc([N+](=O)[O-])cc1 | 10.6
57 | COc1ccc(C(=O)OCC(=O)Nc2c(C)cccc2C)cc1 | 0.88
58 | CC1CCCC(NC(=O)CSC2=Nc3ccccc3C3CC=NN23)C1C (stereo unspecified) | 11.7
59 | Cc1cc(C)n(-c2nc(NCCO)c3c4c(sc3n2)CCCC4)n1 | 10.4
60 | Cc1cc(C)n(-c2nc(NCCCN(C)C)c3c4c(sc3n2)CCCC4)n1 | 9.07
61 | CN1CCN(/N=C/c2ccc(Br)cc2)CC1 | 2.12
62 | O=C(NN=Cc1cccc([N+](=O)[O-])c1)c1cc(-c2cccnc2)nc2ccccc12 | 5.59
63 | CC1=CC(=O)C(C(C)C)=CC1=NC(=O)c1ccc(C)cc1 | 3.21
64 | CC1=CC(=O)C(C(C)C)=C/C1=N/OC(=O)c1cccc([N+](=O)[O-])c1 | -5.41
65 | CCCOc1ccc(-c2csc3ncn(Cc4ccc(C(=O)O)cc4)c(=O)c23)cc1 | 11.8
66 | COc1cc(/C=C(\C#N)c2nc3c(s2)CCCC3)ccc1O | 67.9
67 | CC1CCc2nc(/C(C#N)=C/c3ccncc3)sc2C1 (stereo unspecified) | 17.6
68 | O=C(NCCC(=O)N1CCN(c2ccccn2)CC1)c1ccc(Cl)cc1 | 9.44
69 | CC1(C)Cc2c(cnn2-c2ccccc2)C(=O)/C1=N\NC(=O)c1ccccc1O | 0.99

Row | SMILES | inhibition [%]
70 | CC1(C)Cc2c(cnn2-c2ccccc2)C(=O)/C1=N\NC(=O)c1ccccc1 | 6.2
71 | COc1cccc(C2CC(c3ccc(Br)cc3)=NN2C(=O)c2ccncc2)c1OC (stereo unspecified) | 10.4
72 | C=C1CCC[C@]2(C)C[C@H]3OC(=O)C(CNC(C)CC)[C@H]3CC12 (stereo partly specified) | 7.33
73 | C=C1CCC[C@]2(C)C[C@H]3OC(=O)C(CNCC(C)C)[C@H]3CC12 (stereo partly specified) | -0.86
74 | CN(C)C(=O)c1ccc(Cl)cc1[N+](=O)[O-] | -3.01
75 | COc1ccc(S(=O)(=O)N(C)C[C@H]2Oc3c(NC(=O)NC(C)C)cccc3C(=O)N([C@H](C)CO)C[C@@H]2C)cc1 | -6.16
76 | O=c1c2ccccc2nc2c3ccccc3c(NCCN3CCOCC3)nn12 | 7.65
77 | c1ccc(-c2csc3ncnc(NCCCN4CCOCC4)c23)cc1 | 0.1
78 | COc1cccc(CNS(=O)(=O)c2c(C(=O)N3CCCC3)c(C)n(C)c2C)c1 | 3.63
79 | COc1ccc(N2CC(C)Cn3c2nc2c3c(=O)[nH]c(=O)n2C)cc1 (stereo unspecified) | -7.69
80 | NC(=O)c1c(NC(=O)CSc2nnc(Cc3ccccc3)n2Cc2ccco2)sc2c1CCC2 | 55.7
81 | CC(=O)OCC1OC(n2ccc3ccccc32)C(OC(C)=O)C(OC(C)=O)C1OC(C)=O (stereo unspecified) | -6.94
82 | O=C(CN1CCN(S(=O)(=O)c2ccc(F)cc2)CC1)Nc1ccc(Cl)c(C(F)(F)F)c1 | 3.5
83 | CC(=O)c1cccc(OCC(=O)N2CCN(CC(=O)Nc3cccc(F)c3)CC2)c1 | -12.4
84 | COc1ccc(NC(=O)c2sc3nc(C)nc(N4CCOCC4)c3c2C)c(OC)c1 | -1.8
85 | CCOc1ccccc1NC(=O)c1sc2nc(C)nc(N3CCOCC3)c2c1C | 10.4
86 | CC(C)(C)OC(=O)C[C@H]1C/C=C\C[C@H](CC(=O)N(CCO)Cc2ccccc2)C(=O)N[C@@H](c2ccccc2)COC1=O | -6.06
87 | COc1ccc(OC)c(NS(=O)(=O)Cc2ccccc2)c1 | -14.1
88 | Cc1cc(=O)oc2c(C)c(OC(C)C(=O)NCC3CCC(C(=O)O)CC3)ccc12 (stereo unspecified) | 1.04
89 | Cn1ncc(Cl)c1C(=O)Nc1nnc(C2CC2)s1 | -2.94
90 | N#CCCN(C(=O)COC(=O)CCc1nc2ccccc2c(=O)[nH]1)c1ccc(F)cc1 | -3.42
91 | N#CCCN(C(=O)COC(=O)Cc1c[nH]c2ccccc12)c1ccccc1 | 1.58

Reference: PubChem BioAssay AID449762 (Southern Research Specialized Biocontainment Screening …, 2010)
